Test [1] in a line: rapamycin-like changes in RPL19A-GFP expression – cell-based, S. cerevisiae, multiplex flow cytometry, primary screen (AID 1862; in the data active = percent of DMSO control GFP below about 86%;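 also: lower values mimic rapamycin by blocking the RPL19A rise seen in DMSO cells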). Particulars: S. cerevisiae RPL19A-GFP strain, flow cytometry fluorescence, 3 h; at 10 µM; stronger effect = lower value. (In general: In flow cytometry, cells or beads pass a laser one at a time.)
Test [2] can be described thus: TOR pathway GLN3 branch reporter MEP2-GFP changes – S. cerevisiae, multiplex flow cytometry, primary screen (AID 1867;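 active = GFP response, as percent of the DMSO control, above the screen-wide mean plus 3 SD, about 139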;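 also: median GFP channel fluorescence of barcode-gated MEP2-GFP cells measured by flow cytometry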). Conditions: S. cerevisiae MEP2-GFP strain, 3 h, at 10 µM, stronger effect = higher value.
Test [3] can be described thus: TOR pathway RTG branch CIT2 reporter changes – S. cerevisiae, GFP fusion, multiplex flow cytometry, primary screen (AID 1870;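 active = percent response above a set limit, the screen-wide mean plus 3 SD, cut at about 130% in these data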;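 also: barcoded CIT2-GFP strain pooled with four other GFP strains with rapamycin as positive control; median GFP fluorescence per well over plate mean of DMSO wells so 100% = DMSO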). Conditions: S. cerevisiae CIT2-GFP expression, 3 h, at 10 µM, stronger effect = higher value.
A short description of test [4]: TOR pathway LAP4-GFP level changes – S. cerevisiae, multiplex flow cytometry, primary screen (AID 1873;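 active = GFP signal, as percent of the solvent control, above the screen mean plus 3 SD, about 149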). Conditions: S. cerevisiae LAP4-GFP expression, 3 h, at 10 µM, stronger effect = higher value.
A short description of test [5]: yeast AGP1-GFP level changes, GLN3 branch – cell-based, multiplex flow cytometry, S. cerevisiae, primary screen (AID 1887;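 active = GFP signal above the screen-wide mean plus 3 SD, that is over about 124.5% of the solvent control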;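 also: AGP1-GFP fusion strain of S. cerevisiae within a five-strain barcoded multiplex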). Particulars: 3 h, at 10 µM, stronger effect = higher value.
The nature of test [6]: reduced mouse 2C T cell binding to pMHC/ICAM-1 vesicles – MLPCN validation set, flow cytometry, LFA-1/ICAM-1 modulator project, pilot screen (AID 2523;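 active = response below a set limit, under 55% cells CD8-positive and vesicle-bound, and CD8 cells' 90th-percentile brightness under 279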;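 as to vesicle binding response: mean PE anti-B7-1 fluorescence of CD8+ cells relative to row control; 100% = QL9-loaded vesicles with DMSO vehicle in the same plate row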). Particulars: 2C mouse CD8+ T cells, at 7 µM, stronger effect = lower value; double positive events: measured here: CD8+/vesicle+ event percentage.
The target in test [7] is Integrin beta-1 (Homo sapiens) + Integrin alpha-4 (Homo sapiens) (UniProt P13612+P05556). The experiment in a line: alpha4beta1 integrin LIBS antibody binding reduction – U937 cells, HUTS-21 mAb, flow cytometry, validation set, VLA-4 allosteric modulator project, pilot screen (AID 2674;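 active = inhibition above 50%, about 3 SD of the validation set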;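 also: antibody binding induced by the VLA-4 ligand LDV present at three times its Kd; 0% = LDV ligand with antibody and no compound and 100% = antibody without LDV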). Particulars: HUTS-21 LIBS mAb binding, at 6.7 µM, stronger effect = higher value.
Chain of Integrin beta-1 (Homo sapiens) + Integrin alpha-4 (Homo sapiens) (P05556 whole entry, looked up): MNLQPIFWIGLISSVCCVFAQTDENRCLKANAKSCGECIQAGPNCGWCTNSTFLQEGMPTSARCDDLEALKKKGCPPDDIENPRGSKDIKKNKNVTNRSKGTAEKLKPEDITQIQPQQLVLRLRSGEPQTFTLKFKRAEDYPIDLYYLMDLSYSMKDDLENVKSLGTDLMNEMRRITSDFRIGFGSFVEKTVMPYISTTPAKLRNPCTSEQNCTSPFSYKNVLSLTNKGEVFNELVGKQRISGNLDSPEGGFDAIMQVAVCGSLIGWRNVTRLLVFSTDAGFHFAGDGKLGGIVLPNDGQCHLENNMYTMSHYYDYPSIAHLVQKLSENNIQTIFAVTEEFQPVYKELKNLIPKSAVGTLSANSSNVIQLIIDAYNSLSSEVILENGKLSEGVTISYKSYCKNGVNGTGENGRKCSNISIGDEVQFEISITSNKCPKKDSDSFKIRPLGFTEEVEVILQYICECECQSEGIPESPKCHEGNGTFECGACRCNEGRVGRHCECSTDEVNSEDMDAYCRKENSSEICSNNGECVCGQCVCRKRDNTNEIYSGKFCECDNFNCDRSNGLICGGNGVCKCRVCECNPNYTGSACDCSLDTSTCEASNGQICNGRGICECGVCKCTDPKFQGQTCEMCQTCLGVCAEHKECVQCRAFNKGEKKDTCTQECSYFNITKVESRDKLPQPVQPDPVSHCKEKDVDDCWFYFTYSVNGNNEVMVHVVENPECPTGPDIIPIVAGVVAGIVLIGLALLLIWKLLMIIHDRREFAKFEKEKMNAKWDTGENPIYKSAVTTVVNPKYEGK
Chain of Integrin beta-1 (Homo sapiens) + Integrin alpha-4 (Homo sapiens) (P13612 whole entry, looked up): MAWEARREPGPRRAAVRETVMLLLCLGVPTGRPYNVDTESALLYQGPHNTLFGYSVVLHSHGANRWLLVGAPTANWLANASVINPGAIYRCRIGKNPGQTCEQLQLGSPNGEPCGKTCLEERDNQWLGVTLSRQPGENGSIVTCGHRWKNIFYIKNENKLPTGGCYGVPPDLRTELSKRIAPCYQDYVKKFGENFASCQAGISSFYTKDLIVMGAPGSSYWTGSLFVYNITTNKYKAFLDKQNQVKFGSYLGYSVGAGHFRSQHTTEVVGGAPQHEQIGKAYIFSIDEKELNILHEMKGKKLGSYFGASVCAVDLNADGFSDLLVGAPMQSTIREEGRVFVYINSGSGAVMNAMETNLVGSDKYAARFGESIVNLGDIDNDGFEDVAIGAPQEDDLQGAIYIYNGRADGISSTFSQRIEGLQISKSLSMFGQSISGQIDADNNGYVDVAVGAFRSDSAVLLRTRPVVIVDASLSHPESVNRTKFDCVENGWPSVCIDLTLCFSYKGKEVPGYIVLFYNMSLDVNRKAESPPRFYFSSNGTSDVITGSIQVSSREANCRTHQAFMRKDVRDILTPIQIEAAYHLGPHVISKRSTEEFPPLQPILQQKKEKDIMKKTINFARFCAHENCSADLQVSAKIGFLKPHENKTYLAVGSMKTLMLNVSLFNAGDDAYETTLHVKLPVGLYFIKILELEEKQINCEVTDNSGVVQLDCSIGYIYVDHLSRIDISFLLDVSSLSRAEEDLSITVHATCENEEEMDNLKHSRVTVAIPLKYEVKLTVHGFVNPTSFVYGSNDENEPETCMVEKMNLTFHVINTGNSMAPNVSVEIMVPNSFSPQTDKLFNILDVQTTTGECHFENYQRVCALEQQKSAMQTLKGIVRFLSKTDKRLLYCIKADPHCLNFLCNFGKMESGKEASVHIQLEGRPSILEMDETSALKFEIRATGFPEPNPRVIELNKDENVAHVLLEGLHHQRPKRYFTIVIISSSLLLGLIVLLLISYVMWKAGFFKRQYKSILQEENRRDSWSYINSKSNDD
Test [8] is described as follows: calorie-restriction mimetic ROS inhibitors, yeast – validation compound set, pilot screen (AID 2706;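 active = superoxide response below 65% of plate, a cut near 3 SD across the whole screen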;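 also: yeast exposed to compound for one week at 30 degrees C before staining; 100% = mean of all compound wells on the same plate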). Particulars: S. cerevisiae aging, superoxide DHE fluorescence; at 10 µM; stronger effect = lower value.
For test [9], the target named is Beta-adrenergic receptor kinase 1 (Homo sapiens) (UniProt P25098). The experiment in a line: GRK2 binders displacing RNA aptamer, biochemical, validation, human GRK2, bead flow cytometry (AID 488806;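 active = aptamer binding inhibition above 30%, about 3 SD of noise from non-fluorescent compounds; inactive = inhibition at or below 30%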). Conditions: bead-bound GRK2, FAM-aptamer displacement, at 10 µM, stronger effect = higher value.
Chain of Beta-adrenergic receptor kinase 1 (Homo sapiens) (P25098 whole entry, looked up): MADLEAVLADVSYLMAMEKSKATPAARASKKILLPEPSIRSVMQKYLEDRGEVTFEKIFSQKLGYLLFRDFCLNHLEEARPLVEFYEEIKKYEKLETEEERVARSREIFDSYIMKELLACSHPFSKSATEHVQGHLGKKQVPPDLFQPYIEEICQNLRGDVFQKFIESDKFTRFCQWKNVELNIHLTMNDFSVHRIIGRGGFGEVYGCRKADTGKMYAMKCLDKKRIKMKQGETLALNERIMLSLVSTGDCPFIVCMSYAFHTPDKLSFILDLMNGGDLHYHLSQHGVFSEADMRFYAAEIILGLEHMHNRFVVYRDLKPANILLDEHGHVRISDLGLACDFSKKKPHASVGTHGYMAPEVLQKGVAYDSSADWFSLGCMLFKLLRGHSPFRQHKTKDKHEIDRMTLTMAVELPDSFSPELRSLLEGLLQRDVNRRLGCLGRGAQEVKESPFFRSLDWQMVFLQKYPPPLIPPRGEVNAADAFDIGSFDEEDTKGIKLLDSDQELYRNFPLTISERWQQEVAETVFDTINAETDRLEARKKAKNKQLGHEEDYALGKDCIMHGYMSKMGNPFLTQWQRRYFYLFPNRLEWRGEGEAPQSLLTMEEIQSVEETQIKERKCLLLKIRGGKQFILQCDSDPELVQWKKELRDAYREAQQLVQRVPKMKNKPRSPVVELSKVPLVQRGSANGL
The target in test [10] is Beta-2 adrenergic receptor (Homo sapiens) (UniProt P07550). The experiment in a line: agonist-induced loss of surface beta2AR – cell-based, FAP fluorogen, flow cytometry, validation set, pilot screen (AID 504459;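 active = percent response above 42, roughly 3 SD of non-fluorescent test compounds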;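 also: agonist-driven loss of surface beta2AR via internalization measured by FAP dye flow cytometry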). Conditions: Am2.2-beta2AR cells, at 10 µM, stronger effect = higher value.
Chain of Beta-2 adrenergic receptor (Homo sapiens) (P07550 whole entry, looked up): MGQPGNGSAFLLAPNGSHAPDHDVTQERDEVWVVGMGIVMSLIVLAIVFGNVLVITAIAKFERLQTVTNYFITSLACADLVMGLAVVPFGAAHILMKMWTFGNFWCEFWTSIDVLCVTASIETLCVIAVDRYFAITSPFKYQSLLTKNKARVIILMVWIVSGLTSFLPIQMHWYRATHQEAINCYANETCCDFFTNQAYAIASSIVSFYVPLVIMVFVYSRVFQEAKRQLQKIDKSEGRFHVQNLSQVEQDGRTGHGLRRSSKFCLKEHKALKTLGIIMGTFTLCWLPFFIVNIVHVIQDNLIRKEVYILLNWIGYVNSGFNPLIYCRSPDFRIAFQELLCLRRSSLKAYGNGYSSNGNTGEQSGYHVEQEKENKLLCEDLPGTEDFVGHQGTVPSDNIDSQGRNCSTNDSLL
The target of test [11] is AP-2 complex subunit beta (Homo sapiens) (UniProt P63010). Put plainly: beta-arrestin/AP2 interaction blockers – biochemical, validation set, GST-AP2 beads, flow cytometry, pilot screen (AID 504541;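 active = inhibition above 54%, about 3 SD of non-fluorescent compounds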;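 also: AP2 carries R879A mutation and is captured from E. coli lysate; bead-bound FITC arrestin peptide fluorescence measuring arrestin peptide binding to AP2; 0% = DMSO wells and 100% = excess unlabeled arrestin peptide control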). Particulars: FITC arrestin peptide, at 10 µM, stronger effect = higher value.
Test [12] is described as follows: cytosolic pH regulators acting via V-ATPase – S. cerevisiae, pHLuorin, HTS validation (AID 504600; in the data active = response above about 15%;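 also: plate controls were DMSO for no effect and reference compound for full effect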). Particulars: V-ATPase proton transport, at 10 µM, stronger effect = higher value.
Test [13] concerns anti-desmoglein-3 scFv antibody binding to human DSG3. The experiment in a line: blockers of pathogenic pemphigus antibody–desmoglein-3 binding – biochemical, validation compound set, bead-based, flow cytometry, pilot screen (AID 588368;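 active = binding below the plate cutoff, the plate median minus 3 SD, with a reading above zero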;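 also: signal is the median channel fluorescence of bead-bound GFP antibody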). Conditions: Protein G beads, DSG3-Fc, scFv-GFP binding, at 10 µM, stronger effect = lower value.
Test [14] deals with Botulinum neurotoxin type F light chain protease (Clostridium botulinum). Put plainly: Clostridium botulinum type F light chain protease inhibitors, microsphere substrate cleavage, validation (AID 588459). Conditions: multiplex microsphere protease substrate cleavage assay, flow cytometry; at 10 µM; stronger effect = higher value.
Test [15] addresses Botulinum neurotoxin type A (Clostridium botulinum) (UniProt P0DPI0). Put plainly: BoNT/A light chain protease inhibitors, biochemical, multiplex microsphere flow cytometry, validation set (AID 588460). Conditions: at 10 µM, stronger effect = higher value.
In test [16] the target is Lethal factor (Bacillus anthracis) (UniProt P15917). The experiment in a line: Bacillus anthracis lethal factor inhibition, microsphere flow cytometry protease assay, validation at 10 µM (AID 588461). Conditions: multiplex microsphere protease cleavage assay, stronger effect = higher value.
Chain of Lethal factor (Bacillus anthracis) (P15917 whole entry, looked up): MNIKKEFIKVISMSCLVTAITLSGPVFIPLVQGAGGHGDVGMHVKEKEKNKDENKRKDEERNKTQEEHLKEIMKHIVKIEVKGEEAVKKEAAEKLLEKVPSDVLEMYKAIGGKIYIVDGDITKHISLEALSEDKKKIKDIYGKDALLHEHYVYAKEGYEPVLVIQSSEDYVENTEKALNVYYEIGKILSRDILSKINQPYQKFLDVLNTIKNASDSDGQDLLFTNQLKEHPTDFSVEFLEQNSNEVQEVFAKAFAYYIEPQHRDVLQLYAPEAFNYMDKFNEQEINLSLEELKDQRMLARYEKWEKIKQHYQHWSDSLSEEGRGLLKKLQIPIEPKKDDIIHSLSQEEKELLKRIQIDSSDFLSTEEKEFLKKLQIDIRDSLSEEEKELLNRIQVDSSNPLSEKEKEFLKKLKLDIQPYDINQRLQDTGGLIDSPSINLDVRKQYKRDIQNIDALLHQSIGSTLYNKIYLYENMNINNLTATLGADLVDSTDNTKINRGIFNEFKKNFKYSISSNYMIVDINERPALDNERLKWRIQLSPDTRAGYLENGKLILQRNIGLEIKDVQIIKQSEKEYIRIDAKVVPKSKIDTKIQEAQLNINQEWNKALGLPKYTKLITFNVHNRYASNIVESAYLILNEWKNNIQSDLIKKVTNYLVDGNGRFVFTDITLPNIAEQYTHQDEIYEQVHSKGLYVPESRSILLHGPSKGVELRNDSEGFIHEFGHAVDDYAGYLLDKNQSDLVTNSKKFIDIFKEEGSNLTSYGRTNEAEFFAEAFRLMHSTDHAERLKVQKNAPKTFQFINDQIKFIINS
Test [17] in a line: Nile Red efflux blockade in pump-expressing yeast – validation compound set, multiplex, phenotypic, pilot screen (AID 588506;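 active = efflux inhibition above 0.42, the validation set average plus 4 SD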;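 also: Nile Red retained in cells so higher fluorescence means more efflux inhibition; 0 = negative control wells and 1 = enniatin B 25 µM full block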). Conditions: S. cerevisiae pump-expressing triplex, Nile Red efflux flow cytometry; at 10 µM; stronger effect = higher value.
Test [18] has as its target ATP-binding cassette sub-family B member 6 (Homo sapiens) (UniProt Q9NP58). Put plainly: blockers of ABCB6-driven porphyrin uptake – K562-ABCB6 cells, flow cytometry, validation set, pilot screen (AID 588550;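 active = inhibition above the screen-wide mean plus 3 SD, about 51%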;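 also: 0% = DMSO wells and 100% = benzethonium chloride 70 µM positive control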). Conditions: K562-ABCB6 porphyrin accumulation, 1 h, at 10 µM, stronger effect = higher value.
Test [19] in a line: AML differentiation inducers, ER-HoxA9 marrow cells – cell-based, GFP/MAC1 double positive, flow cytometry, validation set, primary screen (AID 588685;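 active = differentiation response of at least 50%, scaled between solvent and reference control, from cells with both markers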;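 also: compound exposure lasts four days before antibody staining and flow analysis; 0% = DMSO wells and 100% = 5 µM fulvestrant positive control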). Particulars: stronger effect = higher value.

Inconclusive results are not listed. Calls of active or inactive are those of the source. Unless noted, no rule for the calls is given here.

Chain of ATP-binding cassette sub-family B member 6 (Homo sapiens) (Q9NP58 whole entry, looked up): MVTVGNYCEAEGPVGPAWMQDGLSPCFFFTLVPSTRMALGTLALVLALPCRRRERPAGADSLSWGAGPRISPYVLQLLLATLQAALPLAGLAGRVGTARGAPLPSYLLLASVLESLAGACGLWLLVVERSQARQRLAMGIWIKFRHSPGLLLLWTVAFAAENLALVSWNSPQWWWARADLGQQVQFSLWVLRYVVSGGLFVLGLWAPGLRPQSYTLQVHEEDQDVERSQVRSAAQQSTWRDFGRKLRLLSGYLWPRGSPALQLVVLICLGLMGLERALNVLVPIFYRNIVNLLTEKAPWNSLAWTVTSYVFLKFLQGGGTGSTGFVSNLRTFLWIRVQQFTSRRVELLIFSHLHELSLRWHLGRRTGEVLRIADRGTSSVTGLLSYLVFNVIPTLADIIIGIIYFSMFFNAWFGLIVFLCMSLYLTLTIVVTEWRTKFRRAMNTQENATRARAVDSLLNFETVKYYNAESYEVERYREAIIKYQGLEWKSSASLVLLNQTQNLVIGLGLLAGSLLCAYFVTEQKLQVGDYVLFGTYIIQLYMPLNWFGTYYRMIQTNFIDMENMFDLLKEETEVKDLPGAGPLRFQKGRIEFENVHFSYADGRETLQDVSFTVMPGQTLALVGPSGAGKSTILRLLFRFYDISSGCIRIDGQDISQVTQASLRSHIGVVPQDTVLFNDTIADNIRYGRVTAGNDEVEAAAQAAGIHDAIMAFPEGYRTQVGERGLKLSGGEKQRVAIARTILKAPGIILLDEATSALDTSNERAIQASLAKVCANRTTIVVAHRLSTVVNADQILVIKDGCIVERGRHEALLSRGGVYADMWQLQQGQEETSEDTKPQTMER

For `O=C1NCCN2CCCC12` (stereo not given), in [1], the percent of DMSO control GFP was 100% (inactive). The results for the GFP response vs DMSO in [2] and in test [4] were 99.7% (inactive) and 93.7% (inactive), respectively. Also, the percent response of DMSO control in [3] is 102% (inactive). Besides, the GFP response, % of DMSO in test [5] was 102% (inactive). In test [6], the double positive events came out at 58.7%. The vesicle binding response in test [6] is 108% (inactive). For the same compound, the inhibition in [7] was 12.3% (inactive); in test [11], 4.79% (inactive); in test [14], -0.2% (inactive); in test [15], -0.6% (inactive); in test [16] it was 5.9% (inactive); in test [18], 21% (inactive). Further, the superoxide response (% of plate) in [8] was 92.8% (inactive). Besides, the aptamer binding inhibition in test [9] is 0% (inactive). The values for the response in test [10] and in test [12] were 0.01% (inactive) and 113% (active), respectively. The binding (% of control) in [13] was 101% (inactive). Besides, the efflux inhibition (fraction of control) in [17] was -0.09 (inactive). Further, the differentiation response in test [19] was -11.9% (inactive).
Turning to `CC1CCC[C@H](O)CCCCCc2cc(O)cc(O)c2C(=O)O1` (stereo not given in full), the percent of DMSO control GFP in [1] is 102% (inactive). Moreover, the GFP response vs DMSO in [2] is 99.7% (inactive); in [4], 114% (inactive). Besides, the percent response of DMSO control in [3] was 106% (inactive). For the same compound, the GFP response, % of DMSO in test [5] was 109% (inactive). In [6], this compound displayed a double positive events of 62.7%. In [6], the vesicle binding response is 174% (inactive). Moreover, the inhibition in [7] is 19% (inactive); in test [11], -18.8% (inactive); in test [14] it was -0.6% (inactive); in test [15] it was 0.6% (inactive); in test [16], -2.4% (inactive); in [18], -7% (inactive). In [8], the superoxide response (% of plate) is 111% (inactive). Also, the aptamer binding inhibition in [9] is -3% (inactive). Also, the figures for the response in test [10] and in test [12] were -2.64% (inactive) and 6.16% (inactive), respectively. Besides, the binding (% of control) in test [13] was 106% (inactive). The efflux inhibition (fraction of control) in test [17] was 0.69 (active). Also, in [19], the differentiation response is -4.57% (inactive).
`CCn1ccnc1CN1CCCC(C(=O)c2cc(F)ccc2OC)C1` (stereo not given): the percent of DMSO control GFP in test [1] was 100% (inactive). Further, the GFP response vs DMSO is 93% (inactive) in test [2] and 99.9% (inactive) in [4]. Further, the percent response of DMSO control in test [3] was 96.7% (inactive). Further, the GFP response, % of DMSO in [5] was 102% (inactive). This compound also yielded a double positive events in [6] of 61.5%. Besides, the vesicle binding response in test [6] was 125% (inactive). The inhibition in test [7] was -3.16% (inactive); in test [11] it was 18.6% (inactive); in test [14], 0.8% (inactive); in test [15] it was -1.2% (inactive); in test [16] it was -1.6% (inactive); in test [18] it was 3% (inactive). Moreover, the superoxide response (% of plate) in test [8] is 96.9% (inactive). In addition, the aptamer binding inhibition in test [9] was 2% (inactive). The results for the response in test [10] and in test [12] were -6.87% (inactive) and 1.54% (inactive), respectively. In addition, the binding (% of control) in test [13] is 98.4% (inactive). The efflux inhibition (fraction of control) in test [17] is -0.21 (inactive). Also, the differentiation response in test [19] was -8.8% (inactive).
As to `COc1cccc(Oc2c(C)oc3cc(OC(=O)N(C)C)ccc3c2=O)c1`, in test [1], the percent of DMSO control GFP was 102% (inactive). Moreover, the values for the GFP response vs DMSO in [2] and in test [4] were 102% (inactive) and 99.1% (inactive), respectively. Moreover, the percent response of DMSO control in [3] was 107% (inactive). Moreover, the GFP response, % of DMSO in [5] was 99.4% (inactive). In addition, the double positive events in [6] was 60.2%. Also, the vesicle binding response in test [6] is 148% (inactive). Also, the inhibition was 5.61% (inactive) in test [7]; 8.84% (inactive) in [11]; -1.7% (inactive) in test [14]; -0.4% (inactive) in test [15]; -1.2% (inactive) in [16]; 23% (inactive) in test [18]. Moreover, the superoxide response (% of plate) in test [8] was 110% (inactive). Further, the aptamer binding inhibition in test [9] was 0% (inactive). The response in [10] was -2.34% (inactive); in test [12], -4.25% (inactive). Further, the binding (% of control) in test [13] is 101% (inactive). Moreover, in test [17], the efflux inhibition (fraction of control) is -0.02 (inactive). The differentiation response in test [19] was -3.11% (inactive).

For orientation: inhibition means the relative decrease from the control value, in per cent.

These data come from PubChem BioAssay.
